# This excerpt belongs to a sample that is enriched for hits.
# CHX counter: counter-screen for Shiga toxin inhibitors: cycloheximide protein synthesis inhibition; hit rate 12% among 300,000; AID 2314; cell reporter, cycloheximide protein synthesis inhibition counterscreen; max response, %; in the data active = max response mostly above about 13%, no sharp cut-off; inactive = mostly below about 14%; note: read at 38.3 µM for the half of the compounds with a filed dose; 0% is about no effect
# VACV Venus inh: vaccinia inhibition (Venus reporter); hit rate 0.46% among 330,000; Vaccinia virus Venus reporter expression, fluorescence; Potency, µM (highest dose often 36.5 µM), inactives show at the highest dose activity change, negative = inhibition, actives largely listed as inhibitors; calls by dose curve; tested in A549 cells; note: potency is the fitted concentration of half-maximal effect; % is set by controls: 0 for no effect and ±100 for the full control effect; nearly all actives have a fitted effect of over 30% in size
# Marburg entry inh: blocks Marburg virus binding to or entry into cells | Marburg virus pseudotyped entry inhibition, cell reporter | Potency, µM (series often up to 37.8 µM), for inactives: top-dose activity change, negative = inhibition, usual class: inhibitors | hit rate 1.8% among 300,000 | AID 540276; calls by dose curve; tested in HEK293 cells; note: potency is the fitted concentration of half-maximal effect; % is set by controls: 0 for no effect and ±100 for the full control effect
# VACV mCherry inh: vaccinia inhibition (mCherry reporter); hit rate 0.63% among 310,000; Potency, µM (doses to about 36.5 µM), without a hit: top-dose activity change, negative = inhibition, usual class: inhibitors; Vaccinia virus mCherry reporter infection, fluorescence; AID 720579; calls by dose curve; tested in A549 cells; note: potency is the fitted concentration of half-maximal effect; % is set by controls: 0 for no effect and ±100 for the full control effect; nearly all actives have a fitted effect of over 35% in size
# Lassa entry inh: blocks Lassa virus binding to or entry into cells; Lassa virus pseudotype entry inhibition, cell reporter; Potency, µM (doses to about 37.9 µM), inactives show top-dose activity change, negative = inhibition, actives largely listed as inhibitors; hit rate 1.2% among 300,000; AID 540256; calls by dose curve; tested in HEK293 cells; note: potency is the fitted concentration of half-maximal effect; % is set by controls: 0 for no effect and ±100 for the full control effect; nearly all actives have a fitted effect of over 50% in size
# Shiga inhibitor: inhibitors of Shiga toxin in Vero cells | inhibition, % at 38.7 µM | Vero cells, Shiga toxin protein synthesis inhibition reporter | hit rate 9.2% among 290,000; in the data active = inhibition mostly above about 28%, no sharp cut-off; inactive = mostly below about 43%; note: 0% is about no effect
# An asterisk follows results filed as active; i = inactive; ? = inconclusive; . = not tested or not shown; [ ] = another dose, or the depositor's remark.
SMILES,CHX counter,VACV Venus inh,Marburg entry inh,VACV mCherry inh,Lassa entry inh,Shiga inhibitor
C=CCN1N=C(/C=C/c2ccccc2)CCC1=O,20*,-7%,19%[46.1 µM],-3%,-13%,51
O=C(NCCc1c[nH]c2ccccc12)c1ccco1,18*,-16%,.,i,.,26
CC(C)(C)OC(=O)N1CCC(C(=O)N[C@H](C(=O)O)c2ccccc2)(c2ccccc2)CC1,1,.,.,.,.,-3
Cc1cnccc1NC(=O)c1cccs1,-2,8%,-1%,i,3%,-5
O=C(CSc1ncccc1C(=O)Oc1ccccc1Cl)Nc1ccccc1Cl,20,-10%[7.34 µM],.,-14%[7.34 µM],?,64*
Cc1cc(O)cc2c1C(=O)/C(=C/c1ccco1)O2,51*,2%,?,i,17%[46.1 µM],66*
COc1ccc(N=Nc2c(C)[nH]c3ccccc23)cc1,.,-19%,?,?,16%[46.1 µM],.
Nc1c(Cl)ncnc1NCCO,-6,-11%,.,i,.,-11
Cc1ccc(-c2cc[n+](Cc3ccccc3)cc2)cc1,9,-15%,?,-29%,-20%,-8
COCCN(C(=O)C(C)C)c1nnc(-c2ccc(C)cc2)s1,29,-16%,?,-10%,0%,83*
Nc1ccc(-c2cnc(N)c(C(=O)c3cccnc3)n2)cn1,.,10µM*,.,?,.,.
Cc1ccc(NC(=O)Cn2cnc3c(oc4ccccc43)c2=O)cc1,.,-12%,.,-8%,?,.
CC(=O)N(/N=C1\Sc2ccccc2C1=O)c1ccccc1,40*,5%,?,.,?,37*
O=S(=O)(c1ccc2c(Cl)cccc2c1)N1CCN(c2nc(-c3cccs3)nc3ccccc23)CC1,.,-14%,.,-2%,.,.
O=C(NC1CCCCC1)c1ccc(CS(=O)(=O)Cc2ccccc2F)o1,20*,-17%,16%,.,0%,68*
CCOc1cc(CNc2ncc(-c3ccc(OC)cc3)n2C)ccc1O,-3,.,-27%,.,16%,-21
COc1ccc(C(=O)N/N=C/C23CC[C@@H](O)CC2(O)CC[C@@H]2[C@@H]3CCC3(C)C(C4=CC(=O)OC4)CCC23O)cc1 (some centres not stated),-5,.,.,.,.,-25
Cc1ccnc(NC(=O)CCCc2c[nH]c3ccccc23)c1,23*,?,11%[46.1 µM],?,0%[46.1 µM],46*
Cc1ccc(S(=O)(=O)NC(=O)NC(C)Cc2ccccc2)cc1 (configuration not stated),20*,-4%,5%[46.1 µM],-13%,?,56
CCc1ccccc1NC(=O)CSc1ncc(S(=O)(=O)c2ccc(C(C)C)cc2)c(N)n1,.,-9%,.,2%,-25%[46.1 µM],.
CS(=O)(=O)c1ccc(-c2nc(-c3ccc(F)cc3)c(-c3ccncc3)[nH]2)cc1,.,-15%[60.7 µM],.,-16%[60.7 µM],.,.
Cc1ccc(-c2nnc3c4ccccc4c(-c4ccccc4)nn23)cc1,.,-5%,-3%[46.1 µM],-9%,?,.
C/C(=N\NC(=O)C(N)=O)c1ccc(NC(=O)c2cccs2)cc1,33*,7%,-5%[46.1 µM],0%,10%,69*
Cn1cnc([N+](=O)[O-])c1Sc1nc(N)nc2c1ncn2C1OC(CO)C(O)C1O (configuration not stated),.,?,?,?,2.8µM*,.
Cc1ccc(CN2CCSc3ccc(C(=O)NCc4ccc(OC(C)C)cc4)cc32)cc1,.,-10%,-12%[46.1 µM],-16%,.,.
SMILES,CHX counter,VACV Venus inh,Marburg entry inh,VACV mCherry inh,Lassa entry inh,Shiga inhibitor
O=c1oc2ccc3ccccc3c2cc1-c1nnc(Nc2ccccc2F)s1,.,-8%,.,-7%,16%[46.1 µM],.
c1cncc(-c2nc(-c3ccc4c(c3)OCCO4)cs2)c1,63*,.,.,.,.,128*
CCCN1CCC(=O)N(C(CSc2ccc(OC)cc2)CC(C)C)CC1 (configuration not stated),43*,.,.,.,.,53*
O=C(NC(=S)Nc1cccc(NC(=O)c2ccccc2Cl)c1)c1cccs1,15*,-18%,-2%,-10%,-7%,10
COc1cccc(C(C(=O)NC2CCCC2)N2CCN(c3ncccc3C#N)CC2)c1OC (configuration not stated),.,-2%,.,4%,.,.
CN(C)S(=O)(=O)c1ccc(NCC2COc3ccccc3O2)c([N+](=O)[O-])c1 (configuration not stated),27*,-18%,?,?,-7%,49
COc1ccc(C(=O)NC(=O)COC(=O)CCS(=O)(=O)c2ccc(C)cc2)cc1,.,-6%,?,i,?,.
CC(C)(C)OC(=O)N1CCC(c2c(C(=O)NC3CC3)cnn2-c2ccccc2)CC1,-1,-9%[7.34 µM],.,-5%[7.34 µM],.,-4
c1ccc(-c2ccccc2OCCCN2CCCC2)cc1,-3,-15%,5.6µM*,i,?,-8
CC(NC(=O)c1cc2ccccc2oc1=O)c1ccc(O)cc1 (configuration not stated),7,2%,5%[46.1 µM],-13%,-24%[46.1 µM],10
CC(=O)Nc1cccc(Oc2ncnc3scc(-c4ccc(C(C)C)cc4)c23)c1,-2,-9%,2.8µM*,-13%,2.5µM*,13
CCOC(=O)c1cc(NC(=O)c2ccccc2)c(=O)oc1C(F)(F)F,27*,-5%,1%[46.1 µM],-8%,-1%,16
CSC(=S)N/N=C(\C)c1ccc(Br)cc1,29*,2%,-1%[46.1 µM],-8%,-24%,45*
CCOC(=O)c1c[nH]c2c(Cl)c(Cl)ccc2c1=O,-1,.,8%,.,?,-20
COc1cccc(OCc2cc(/C=N/NC(=O)c3ccn[nH]3)ccc2OC)c1,50*,-27%,2%,i,-24%,71*
COc1ccccc1OCC(=O)Nc1ccc(Cl)cc1,24*,.,14%,.,?,51*
Cc1ccc2nc(NCCCN3CCOCC3)c(C=NCCCN3CCOCC3)c(=O)n2c1,9.9*,16%,0%,23%,12%,25
CCCn1nc2cc(C(=O)NCCc3cccs3)ccc2c1OCC,29*,-20%,.,i,.,73*
Cc1[nH]n(C(N)=S)c(=O)c1N=Nc1ccc([N+](=O)[O-])cc1Cl,14*,-10%,?,-16%,-18%[46.1 µM],15
Cc1cc(Nc2cccc(C(F)(F)F)c2)ncn1,.,-11%,23%[46.1 µM],-19%,-1%[46.1 µM],.
O=C(c1cccc(Cl)c1)N1CCC2CC1c1cc(N3CCOCC3)ccc12 (configuration not stated),.,-7%,.,-13%,.,.
COc1ccc(-n2nc(C(=O)Nc3nc4ccc(OC)cc4s3)c3ccccc3c2=O)cc1,-10,-3%,-2%,-5%,13%,-14
Cn1nc(C(=O)Nc2sc3c(c2C#N)CCCC3)ccc1=O,27*,0%,19%[14.2 µM],-21%,-3%,67
O=C(CCc1c[nH]c2ccccc12)NCc1cccc(Cl)c1,-4,-15%,15%[46.1 µM],?,-19%[46.1 µM],2
CCc1ccc(CNC(=O)c2ccc(NC(=O)C3=CSCCO3)cc2)cc1,33*,.,.,.,.,21*
Cc1noc(C)c1CC(=O)N1CCOc2c(cc(-c3nc4ccccc4s3)cc2OC2CCOC2)C1 (configuration not stated),.,-3%,.,-4%,.,.
CCCCCOc1ccc(CSCCNC(=S)Nc2ccccc2)cc1,24*,-5%,3%,-9%,-16%,62
